Results on 20 compounds are retold here after PubChem BioAssay (Tox21).

The structures appear in SMILES notation. Results filed as inconclusive are left out. Values without a mark were called inactive. Activity calls are given as the source filed them. Unless noted, calls follow the shape of the dose curve; as a rule, active = well fitted curve in the direction sought with a large enough effect in the repeat runs; inconclusive = weak or mixed curves; inactive = no such curve, though single readings can be large; an effect the other way counts as inactive or inconclusive.

Test [1] can be described thus: qHTS assay to identify small molecule agonists of the vitamin D receptor (VDR) signaling pathway - cell viability counter screen (AID 743224). Also: nearly all actives have a fitted effect of over 50% in size. Summed up:
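VDR-bla cell line, quantitative HTS format; 16 h compound incubation (37C, 5% CO2); ATP-based CellTiter-Glo luminescence measured in the reporter assay wells.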

Test [2] in a line: qHTS assay to identify small molecule antagonists of the vitamin D receptor (VDR) signaling pathway - cell viability counter screen (AID 743225). Also: nearly all actives have a fitted effect of over 50% in size. The essentials: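 VDR-UAS-bla HEK 293T cells were plated and incubated 4 h at 37C, then dosed with compound plus 3 nM (final) 1-alpha,25-dihydroxyvitamin D3 for 16 h. After the 2 h beta-lactamase read, viability in the same wells was read as CellTiter-Glo luminescence after 30 min at room temperature.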

Test [3] in a line: qHTS assay to identify small molecule agonists of the NFkB signaling pathway - cell viability counter screen (AID 1159515; calls by dose curve; also: nearly all actives have a fitted effect of over 55% in size). The essentials: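 Viability in NFkB-bla ME-180 cells was measured by CellTiter-Glo luminescence, 30 min room temperature, in wells already treated 5 hr with compounds and read for reporter FRET.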
The nature of test [4]: qHTS assay to identify small molecule agonists of the endoplasmic reticulum stress response signaling pathway (AID 1159516; active = well fitted activation curve with a large enough effect in the signal ratio in the repeat runs, not every such curve was filed as active; the % refers to the signal ratio). The essentials: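 ER stress element reporter (bla) in HeLa. 1,500 cells/well, overnight attachment; 5 hr compound; 2 hr RT substrate; dual-emission fluorescence.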
A short description of test [5]: qHTS assay to identify small molecule antagonists of the retinoid-related orphan receptor gamma (ROR-gamma) signaling pathway - cell viability counter screen (AID 1159520). Also: nearly all actives have a fitted effect of over 50% in size. The essentials: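 Cytotoxicity was read from cellular ATP (CellTiter-Glo luminescence) after 16 hr at 37 C with 1 uM doxycycline induction. The inducer was added 2 hr after compound transfer to Tet-on ROR gamma CHO cells.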

Test [6] has as its target Nuclear receptor ROR-gamma (Homo sapiens) (UniProt P51449). Description: qHTS assay to identify small molecule antagonists of the retinoid-related orphan receptor gamma (ROR-gamma) signaling pathway (AID 1159521;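 also: CHO cells with doxycycline inducible ROR-gamma driving an RORE luciferase reporter; top concentration of the series differs between compounds; nearly all actives have a fitted effect of over 50% in size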). The essentials: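 Tet-on ROR-gamma CHO cells with ROR response element-luciferase reporter; compounds added 2 hr before 1 uM doxycycline induction, then 16 hr at 37 C. Antagonism scored as decreased ONE-Glo luminescence.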

Test [7] can be described thus: qHTS assay to identify small molecule agonists of the AP-1 signaling pathway - cell viability counter screen (AID 1159525; calls by dose curve; also: nearly all actives have a fitted effect of over 55% in size). Summed up:
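Luminescent ATP readout (Cell Titer Glo, 30 min RT), normalised to DMSO and tetra n-octyl ammonium bromide controls. Cells were ME-180 AP-1-bla in 0.5% dialyzed FBS Opti-MEM, with a 5 h, 37 °C compound exposure.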

Test [8] in a line: qHTS assay to identify small molecule agonists of the AP-1 signaling pathway (AID 1159526; calls by dose curve).
Test [9] has as its target Retinoic acid receptor RXR-alpha (Homo sapiens) (UniProt P19793). The test is described as follows: qHTS assay to identify small molecule agonists of the RXR signaling pathway (AID 1159527; calls by dose curve; also: nearly all actives have a fitted effect of over 35% in size). Summed up:
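GeneBLAzer RXR-alpha-UAS-bla HEK 293T cells in 2% charcoal-stripped FBS medium were exposed to compounds for 16 hr at 37 C in agonist mode. Beta-lactamase reporter read as 460/530 nm FRET ratio after 2 hr substrate loading.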

A short description of test [10]: qHTS assay to identify small molecule agonists of the RXR signaling pathway - cell viability counter screen (AID 1159529). Also: nearly all actives have a fitted effect of over 50% in size. Also: potency is read from the fitted curve at half-maximal effect. The essentials: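 RXR-alpha-UAS-bla HEK 293T cells in medium with 2% charcoal-stripped FBS were pre-incubated 5 hr, then compound-treated 16 hr at 37 C. Viability was read by CellTiter-Glo luminescence in the same wells as the beta-lactamase assay, with tetraoctyl ammonium bromide as positive control.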

Test [11] can be described thus: qHTS assay to identify small molecule antagonists of the retinoid acid receptor (RAR) signaling pathway - cell viability counter screen (AID 1159551). Also: nearly all actives have a fitted effect of over 35% in size. Summed up:
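Following overnight attachment, C3RL4 reporter cells received DMSO-dissolved compounds and then retinol (1 uM final). Six hours later at 37 C, ATP content was measured by CellTiter-Glo luminescence.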

Test [12] in a line: qHTS assay to identify small molecule antagonists of the retinoic acid receptor (RAR) signaling pathway (AID 1159552; also: nearly all actives have a fitted effect of over 50% in size; also: potency is read from the fitted curve at half-maximal effect). Summed up: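 Retinol signaling pathway inhibitors screened in C3RL4 RARE-luciferase reporter cells seeded overnight at 37 C, then compounds added with 1 uM (final) retinol as pathway substrate. After 6 hr at 37 C, luciferase luminescence read after 30 min at room temperature.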

A short description of test [13]: qHTS assay to identify small molecule agonists of the retinoic acid receptor (RAR) signaling pathway (AID 1159553). The conditions noted are these: C3RL4 RARE luciferase reporter, agonist, 6 h; activation: at 73.3 µM (top of the series) unless noted. The essentials: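 Cell line C3RL4, RARE luciferase reporter. Treatment: compounds in DMSO, 6 hr, 37 C, 5% CO2, after overnight plating. Detection: luminescence, 30 min RT after reagent.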

Test [14] is described as follows: qHTS assay to identify small molecule agonists of the endoplasmic reticulum stress response signaling pathway - cell viability counter screen (AID 1159517; calls by dose curve; also: nearly all actives have a fitted effect of over 50% in size). Summed up: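 HeLa cells carrying an ESRE-driven beta-lactamase reporter receive compound for 5 hr at 37 C. Cell viability is then gauged with CellTiter-Glo by luminescence, 30 min at room temperature.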
Test [15] can be described thus: qHTS assay to identify small molecule antagonists of the estrogen related receptor (ERR) signaling pathway - cell viability counter screen (AID 1224818).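 Also: viability measured after 17.5 h of compound exposure.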 The essentials:
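Here, ERR cells are plated at 2,000 cells per well, allowed 6 h to attach, and treated with compounds in DMSO for 17.5 h at 37 C. CellTiter-Fluor is then added and fluorescence read after 30 min.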

A short description of test [16]: qHTS assay to identify small molecule antagonists of the estrogen related receptor (ERR) signaling pathway (AID 1224819). The essentials:
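LOPAC library screened for antagonism as reduced One-Glo luminescence in ERR reporter cells (2,000/well). Compounds were added after 6 h pre-incubation and left 18 h at 37C; reading followed a 30 min room-temperature reagent step.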

Test [17] is described as follows: qHTS assay to identify small molecule agonists of the estrogen related receptor (ERR) signaling pathway (AID 1224820). The essentials: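 Cells: ERR line from NTP, 2,000/well. Pre-incubation 6 h, 37 C/5% CO2. Compound (DMSO) pin transfer, 18 h 37 C. One-Glo, 30 min RT, luminescence.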
Test [18] is described as follows: qHTS assay to identify small molecule antagonists of the estrogen related receptor signaling pathway with the pleiotropic PPARgamma coactivator (PGC) cell viability counter screen (AID 1224822;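 also: viability read after 17.5 h compound exposure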). The essentials:
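qHTS format, DMSO compound stocks pin-transferred onto PGC/ERR cells 6 h after plating; 17.5 h exposure at 37 C, then CellTiter-Fluor fluorescence.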

Sequence of Retinoic acid receptor RXR-alpha (Homo sapiens) (P19793 whole entry, looked up): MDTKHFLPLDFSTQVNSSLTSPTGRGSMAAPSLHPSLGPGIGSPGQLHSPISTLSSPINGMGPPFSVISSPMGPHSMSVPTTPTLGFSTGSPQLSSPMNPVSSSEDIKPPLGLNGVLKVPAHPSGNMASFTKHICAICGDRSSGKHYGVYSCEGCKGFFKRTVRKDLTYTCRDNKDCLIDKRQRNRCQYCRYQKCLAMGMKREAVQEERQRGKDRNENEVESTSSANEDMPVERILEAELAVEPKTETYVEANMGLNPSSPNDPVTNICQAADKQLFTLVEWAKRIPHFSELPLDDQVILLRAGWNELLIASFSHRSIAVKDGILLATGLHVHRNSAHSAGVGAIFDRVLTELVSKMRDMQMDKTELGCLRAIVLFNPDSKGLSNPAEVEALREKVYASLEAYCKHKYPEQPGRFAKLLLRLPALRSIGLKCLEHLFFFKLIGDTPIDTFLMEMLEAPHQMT

Turning to `CCc1ccc(Br)cc1`, the Potency result in [1], in test [2], in test [3], in [4], in [5] and in [6] was “inactive” throughout. For the same compound, the Potency result in [7], in test [8], in test [9], in test [10], in test [11] and in test [12] was “inactive” in each case. For the same compound, the Potency entry in test [13] was “inactive”.
On to `OC[C@@H](O)[C@@H](O)CO`, for which the Potency entry in [1], in test [3], in test [4], in test [5], in test [6] and in test [7] was “inactive” throughout. For the same compound, the Potency result in test [8], in test [9], in [10], in test [11] and in test [13] was “inactive” throughout.
Take `CCCC(=O)OCCc1ccccc1`: the Potency entry in test [1], in test [2], in test [3], in [4], in test [5] and in [6] was “inactive” in each case. For the same compound, the Potency entry in test [7], in test [8], in [9], in test [10], in test [11] and in test [12] was “inactive” in each case. The Potency entry in test [13] was “inactive”.
Take `CN(C)[C@@H](CCOc1cccc2ccccc12)c1ccccc1`: the Potency entry in test [3], in test [4] and in test [14] was “inactive” throughout. Further, the Potency was 21.3 µM (active) in test [10] and 29.8 µM (active) in test [12].
`O[C@@H]([C@H](O)[C@H](O)CBr)[C@H](O)CBr`: the Potency result in test [1], in test [2], in test [3], in test [4], in test [5] and in [6] was “inactive” in each case. Moreover, the Potency entry in [7], in test [8], in [9], in [10], in test [11] and in [12] was “inactive” throughout. Moreover, the Potency result in [13] was “inactive”.
With `O=c1[nH]c(=O)n([C@H]2C[C@H](O)[C@@H](CO)O2)cc1F`, the Potency result in [1], in [2], in test [3], in [4], in test [5] and in test [6] was “inactive” in each case. For the same compound, the Potency entry in [7], in test [8], in test [9], in [10], in [11] and in [12] was “inactive” in each case. In addition, the Potency entry in test [13] was “inactive”.
For `CC(=O)c1ccc(C(C)=O)cc1`, the Potency entry in test [3], in test [4], in [5], in test [6], in test [7] and in test [8] was “inactive” in each case. Also, the Potency entry in test [9], in test [10], in test [11], in [12] and in [13] was “inactive” throughout.
For the compound `C=Cc1cccc(C)c1`, the Potency result in [1], in test [2], in test [3], in test [4], in [5] and in [6] was “inactive” each time. For the same compound, the Potency result in test [7], in [8], in test [9], in [10], in test [11] and in [12] was “inactive” in each case. Further, the Potency entry in test [13] is “inactive”.
Turning to `O=C(/C=C/c1ccc(O)c(O)c1)O[C@@H](C(=O)O)[C@@H](OC(=O)/C=C/c1ccc(O)c(O)c1)C(=O)O`, the Potency entry in [1], in [3], in test [4], in test [5], in test [6] and in [7] was “inactive” each time. In addition, the Potency result in test [8], in [9], in [10], in test [11] and in test [13] was “inactive” each time.
Turning to `COC(=O)c1ccccc1C`, the Potency entry in test [1], in [2], in [3], in [4], in [5] and in test [6] was “inactive” throughout. The Potency result in [7], in test [8], in test [9], in test [10], in test [11] and in test [13] was “inactive” each time.
In the case of `O=S(=O)(O)c1ccc(N=Nc2c(O)ccc3ccccc23)cc1`, the Potency result in test [1], in test [3], in test [4], in test [14], in [8] and in test [13] was “inactive” each time.
Consider `CN(C)CCN1CCN(c2cccc(Cl)c2)C1=O`, for which the Potency result in test [1], in test [2], in test [3], in test [4], in [5] and in [6] was “inactive” each time. The Potency entry in test [7], in test [8], in test [9], in test [10] and in test [11] was “inactive” in each case.
For `CC(N=C(NC#N)Nc1ccncc1)C(C)(C)C` (configuration not stated), the Potency result in test [1], in [2], in [3], in test [4], in [5] and in test [6] was “inactive” in each case. Also, the Potency result in test [7], in test [8], in test [9], in test [10], in [11] and in [13] was “inactive” in each case. For the same compound, the Potency entry in test [16] and in test [18] was “inactive” throughout. Also, the result in test [15] and in [17] was inactive.
Turning to `Cc1ccc(C)cc1`, the Potency result in [1], in test [3], in [4], in test [5], in test [6] and in test [7] was “inactive” throughout. Also, the Potency entry in test [8], in [9], in [10], in test [11] and in test [13] was “inactive” in each case.
`CCCCCCCCCCOC(=O)c1ccccc1C(=O)OCCCCCCCC`: the Potency entry in test [1], in test [2], in test [3], in [4], in test [5] and in test [6] was “inactive” each time. Moreover, the Potency entry in [7], in test [8], in test [9], in [10] and in test [11] was “inactive” in each case.
Regarding `COc1cccc(OC)c1C(=O)O`, the Potency entry in test [1], in test [2], in test [3], in test [4], in test [5] and in test [6] was “inactive” throughout. In addition, the Potency result in test [7], in test [8], in test [9], in test [10] and in test [11] was “inactive” throughout.
Consider `CCc1cccc(CC)c1NC(=O)CN(CC(=O)O)CC(=O)O`, for which the Potency result in test [1], in [2], in test [3], in test [4], in test [5] and in test [6] was “inactive” each time. The Potency result in [7], in test [8], in test [9], in test [10], in test [11] and in test [13] was “inactive” each time.
Regarding `CC1(C)CC(O)CC(C)(C)N1`, the Potency entry in test [1], in test [2], in test [3], in test [4], in [5] and in test [6] was “inactive” throughout. Moreover, the Potency result in test [7], in test [8], in test [9], in [10], in test [11] and in test [13] was “inactive” in each case.
Turning to `c1cnccn1`, the Potency entry in [1], in test [3], in test [4], in test [5], in test [6] and in [7] was “inactive” throughout. The Potency entry in [8], in test [9], in test [10], in test [11] and in [13] was “inactive” each time.
Regarding `Clc1ccnc(Cl)n1`, the Potency result in test [1], in test [3], in test [4], in [5], in test [6] and in [7] was “inactive” each time. In addition, the Potency result in test [8], in [9], in test [10], in [11] and in test [12] was “inactive” each time.
